Structures are written as SMILES. The panel holds about 83,000 compounds, 20% with a hit somewhere; the sample as a whole holds those more often.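 96-well plates, one dose, 48 hours. Percent growth reported; active if below 10.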 Values without a mark were called inactive. Active and inactive are the calls of the source.

Test in all cases: NCI-60 one-dose screen, 48 h (100 = growth as untreated, 0 = no growth, -100 = all killed)
Holding throughout (conditions): 10 µM

Experiment [1] relates to K-562 leukemia.
The subject of experiment [2] is MALME-3M melanoma.
The subject of experiment [3] is MDA-MB-231 breast.
The test system of experiment [4] is RXF 393 renal.
Experiment [5] has as its system SF-268 CNS.
Experiment [6] relates to SF-295 CNS.
The subject of experiment [7] is SF-539 CNS.
Experiment [8] relates to UACC-257 melanoma.
For experiment [9], the system named is M14 melanoma.
Experiment [10] relates to HCT-15 colon.

For `N=C(N)c1ccc(-c2ccc(-c3ccco3)o2)cc1`, the growth in experiment [1] was 7.46% (active); in experiment [2], 53%; in [3] it was 52.4%; in experiment [4], 62.5%; in experiment [5] it was 74.4%; in experiment [6], 61.4%. Besides, the growth is 83.1% in experiment [7], 64.2% in experiment [8], 74% in [9] and 31.2% in experiment [10].
For the compound `O=c1oc2cc(OS(=O)(=O)c3ccccc3)ccc2c2c1CCCCC2`, the growth in [1] was 37.4%; in experiment [2] it was 66.7%; in experiment [3], 68.4%; in [4] it was 64%; in experiment [5], 76.8%; in experiment [6], 59.8%. Besides, the growth in experiment [7] was 48.3%; in experiment [8], 50.8%; in experiment [9] it was 70.2%; in [10], 42.2%.
Turning to `N=C(N)c1ccc(-c2ccc(-c3ccccc3)o2)nc1`, the growth was 30.2% in experiment [1]; 91.9% in experiment [2]; 50.2% in experiment [3]; 106% in [4]; 91.2% in [5]; 81% in experiment [6]. The growth was 92% in [7], 94.6% in experiment [8], 97.9% in experiment [9] and 81.1% in experiment [10].
Regarding `Cc1ccc(NC(=O)Nc2nc3ccccc3s2)cc1NC(=O)Nc1nc2ccccc2s1`, the growth in [1] was 83.8%; in [2], 90.6%; in experiment [3], 82.4%; in experiment [4] it was 94.7%; in experiment [5], 91.5%; in experiment [6], 101%. For the same compound, the growth in experiment [7] is 74.6%; in experiment [8], 10.5%; in experiment [9], 90.3%; in experiment [10], 72.9%.
With `COc1ccc(-c2nn(-c3cccc(NC(=O)c4cccc(C(F)(F)F)c4)c3)cc2-c2ccncc2)cc1Cl`, the growth in [1] was 14.8%; in [2], 12.6%; in experiment [3], 9.03% (active); in experiment [4], 19.4%; in experiment [5] it was 37.5%; in [6] it was -10.7% (active). Moreover, the growth is -39.6% (active) in experiment [7], 25.5% in [8], 7.66% (active) in experiment [9] and 26.9% in experiment [10].
As for `COc1cc2cc3c(nc2cc1OC)CCN3Cc1ccc(NC(=O)Nc2ccc(F)cc2F)cc1`, the growth was 61.5% in experiment [1]; 93.2% in [2]; 89% in experiment [3]; 88.6% in experiment [4]; 94.9% in experiment [5]; 76.9% in experiment [6]. The growth was 97.8% in [7], 77.3% in experiment [8], 81.8% in [9] and 78.8% in [10].
For the compound `CCN(CC)Cc1cc(Nc2ccnc3cc(Cl)ccc23)ccc1OC`, the growth in [1] was 45.1%; in experiment [2], 110%; in experiment [3], 55.7%; in experiment [4] it was 64.2%; in experiment [5], 96.6%; in experiment [6] it was 91%. Further, the growth in experiment [7] is 62.7%; in [8] it was 94.4%; in experiment [9], 7.19% (active); in experiment [10] it was 56.4%.
With `Cc1ccc(-c2n[nH]c(=O)c3noc(-c4ccc(C)cc4)c23)cc1`, the growth in experiment [1] is 13.2%; in experiment [2], 26.4%; in experiment [3], 58.1%; in experiment [4], 38%; in experiment [5], 53.5%; in experiment [6], 49.3%. In addition, the growth in experiment [7] was 3% (active); in experiment [8] it was 55.9%; in experiment [9], 28.8%; in experiment [10], 33.1%.
For the compound `c1ccc([C@H]2CN3CCSC3=N2)cc1`, the growth in experiment [1] was 91.8%; in experiment [2], 92.3%; in experiment [3] it was 101%; in [4] it was 101%; in experiment [5] it was 111%; in experiment [6], 91.3%. Besides, the growth in experiment [7] is 87.8%; in experiment [8] it was 104%; in [9] it was 85.8%; in experiment [10], 108%.
`NC(=O)c1ccc(-c2cccc3c(=O)nc(N4CCOCC4)oc23)cc1`: the growth in [1] is 110%; in experiment [2], 85.4%; in [3], 91.9%; in experiment [4], 104%; in experiment [5] it was 93.8%; in experiment [6] it was 93.9%. The growth in [7] was 102%; in experiment [8] it was 104%; in experiment [9], 97.8%; in experiment [10] it was 102%.
On to `O=C1Nc2ccc(Cl)cc2/C1=C\c1c(-c2ccc(Cl)cc2)nc2sc(C3CC3)nn12`, for which the growth in experiment [1] is 76.1%; in experiment [2], 42%; in [3], 43.7%; in experiment [4] it was 21.1%; in experiment [5], 34%; in experiment [6], 41.4%. Besides, the growth in experiment [7] is 8.81% (active); in experiment [8] it was 63.2%; in experiment [9] it was 74.2%; in [10], 77.6%.
With `CC1=C(N2CCOCC2)C(N2CCOCC2)=C(C)C(=O)C1=O`, the growth is 93% in [1]; 101% in experiment [2]; 115% in experiment [3]; 101% in [4]; 93.3% in experiment [5]; 97.2% in experiment [6]. The growth in [7] was 103%; in [8], 91.5%; in experiment [9], 103%; in experiment [10], 99.6%.
Turning to `O=C1ON=[N+](c2ccc(Cc3ccc([N+]4=NOC(=O)C4CN4CCOCC4)cc3)cc2)C1CN1CCOCC1` (stereo not given), the growth in experiment [1] was 26.4%; in [2], 65.6%; in [3], 60.5%; in experiment [4], 72.2%; in [5] it was 78.3%; in experiment [6], 44.1%. Further, the growth in [7] was 77.5%; in [8], 75.1%; in experiment [9], 69.5%; in experiment [10], 78.6%.
Take `COc1cc(C(=O)N2CCN(c3ccccc3OC)CC2)c(N)cc1OCCCN1CCN(c2ccccc2OC)CC1`: the growth in [1] is 8.81% (active); in [2], 83.4%; in [3], 80.3%; in experiment [4], 92.5%; in experiment [5], 110%; in experiment [6] it was 96.9%. The growth is 89.9% in [7], 104% in experiment [8], 85.2% in experiment [9] and 98.7% in experiment [10].
Regarding `COc1ccc(-c2cc(/C=C3\C(=O)Nc4ccc(Cl)cc43)[nH]n2)cc1OC`, the growth in experiment [1] was 100%; in experiment [2], 87.3%; in [3], 79.6%; in [4], 88.5%; in [5] it was 85.8%; in experiment [6], 99.6%. The growth in experiment [7] was 82.2%; in experiment [8], 132%; in experiment [9], 101%; in experiment [10], 77.5%.
On to `O=C(Nc1cccc(Cl)c1)Nc1nccs1`, for which the growth is 85.8% in [1]; 93.5% in experiment [2]; 93.2% in experiment [3]; 103% in [4]; 107% in [5]; 97.6% in experiment [6]. In addition, the growth was 88.4% in [7], -10.8% (active) in experiment [8], 89.3% in experiment [9] and 86.2% in experiment [10].
With `c1ccc(CO[C@H]2CO[C@H]3[C@@H]2OC[C@H]3OCc2ccccc2)cc1`, the growth in experiment [1] was 106%; in experiment [2], 144%; in experiment [3], 112%; in experiment [4], 119%; in [5], 102%; in [6], 95.3%. The growth was 110% in [7], 108% in experiment [8], 104% in experiment [9] and 99.1% in experiment [10].
In the case of `CC(C)N(CCNc1nc(C(Cl)(Cl)Cl)nc2cc(Cl)ccc12)C(C)C`, the growth is -53.9% (active) in experiment [1]; -28% (active) in [2]; -66.4% (active) in [3]; -19% (active) in experiment [4]; 0.341% (active) in experiment [5]; -64.9% (active) in [6]. Also, the growth in experiment [7] is -33.7% (active); in [8] it was -64.7% (active); in experiment [9], -68.7% (active); in experiment [10], -38.4% (active).
For the compound `COc1ccc([N+](=O)[O-])c(C(=O)O)c1`, the growth in experiment [1] is 88.6%; in experiment [2], 105%; in experiment [3] it was 121%; in [4], 98.3%; in experiment [5], 102%; in [6], 88.7%. Moreover, the growth in [7] is 98.7%; in [8] it was 110%; in [9], 100%; in experiment [10], 98.5%.
For `COc1ccc(-c2nc(-c3nc4cc(Cl)c(F)cc4[nH]3)c3ccccn23)cc1`, the growth in experiment [1] is 40.3%; in experiment [2], 97.4%; in [3], 57.5%; in [4], 87.8%; in experiment [5], 75.3%; in experiment [6] it was 45.1%. The growth is 92.8% in experiment [7], 61.9% in experiment [8], 66.2% in experiment [9] and 59.5% in experiment [10].
On to `O=C1Nc2ccccc2C1=NC1CCCCC1`, for which the growth in experiment [1] was 100%; in [2], 90.9%; in experiment [3], 103%; in experiment [4] it was 107%; in experiment [5], 96%; in [6], 98.3%. Also, the growth is 99.7% in [7], 100% in experiment [8], 106% in experiment [9] and 105% in experiment [10].
Consider `CN(Cc1ccccc1)Cc1ccc([N+](=O)[O-])cc1I`, for which the growth in experiment [1] is 91.7%; in [2], 84%; in [3], 101%; in experiment [4], 88.2%; in [5] it was 98%; in experiment [6] it was 104%. Also, the growth is 100% in experiment [7], 103% in [8], 102% in [9] and 92.2% in experiment [10].
In the case of `COc1ccc(OC)c(/C=C/c2nc(SC)n(-c3ccc(Cl)cc3)n2)c1`, the growth is 30.7% in experiment [1]; 44.8% in [2]; 91.7% in experiment [3]; 59.7% in [4]; 91.7% in experiment [5]; 46.8% in experiment [6]. The growth in experiment [7] is 88.5%; in experiment [8] it was 87.3%; in experiment [9], 60%; in experiment [10], 58.9%.
Regarding `CC[C@H](C)C(=O)O[C@H]1CCC=C2C=C[C@H](C)C(CCC3C[C@@H](O)CC(=O)O3)[C@H]21` (stereo not given in full), the growth in experiment [1] is 71.5%; in [2], 89.1%; in [3], 2.32% (active); in experiment [4] it was 70.2%; in experiment [5], 33.8%; in [6] it was 8.14% (active). In addition, the growth is 85.8% in [7], 75.2% in [8], 61.7% in experiment [9] and 55.8% in experiment [10].
Regarding `COc1ccc(-c2nn(-c3cccc(NC(=O)c4ccc5c(c4)OCCO5)c3)cc2-c2ccncc2)cc1Cl`, the growth in experiment [1] is 18.4%; in experiment [2], 4.38% (active); in [3], 27.2%; in [4] it was 0.93% (active); in experiment [5], 34.8%; in [6], -26% (active). Besides, the growth was -20.7% (active) in experiment [7], 34.9% in experiment [8], 13.5% in experiment [9] and 32.8% in [10].
Consider `CSC1=NCCCC1`, for which the growth in experiment [1] was 104%; in experiment [2] it was 109%; in experiment [3], 123%; in experiment [4], 108%; in experiment [5], 109%; in experiment [6] it was 110%. In addition, the growth in experiment [7] was 111%; in experiment [8], 100%; in experiment [9], 108%; in experiment [10] it was 101%.
For the compound `COc1ccc2c(c1)nc(N)c1c3cccnc3cn21`, the growth in experiment [1] was 18.4%; in experiment [2] it was 66.3%; in [3], 22.4%; in experiment [4] it was 34.8%; in experiment [5] it was 34.4%; in experiment [6], -16.6% (active). The growth in [7] was 10.2%; in experiment [8], 67.1%; in [9] it was 9.28% (active); in experiment [10] it was 19.5%.
Consider `CS(=O)(=O)Nc1cccc(-c2cc(-c3ccccc3Cl)c(C#N)c(N)n2)c1`, for which the growth in [1] is 14.1%; in experiment [2], 24.8%; in experiment [3], 49.1%; in [4], 6.08% (active); in experiment [5] it was 49.2%; in experiment [6] it was 7.3% (active). The growth in experiment [7] is -14.4% (active); in [8], 74.3%; in experiment [9] it was 23.4%; in experiment [10], 30.1%.
